Laboratory results published in the OligoGym collection.

Biological target: TRIM23
Assay: pooled miR-30 sensor sort-seq; sequence = guide strand
Settings: shRNA
Note: reference of the scale not given here.

Point of comparison: ATCAACAACACTTAGAGCCATT, sensor-assay potency score (higher = more potent) -1.25. Against it:
- TTTAACTTAAACAAGATAGTAG — higher, 0.417
- TATGCACACAAACTACACCTGT — higher, -0.275
- TAGTTTGACAACCTTCTTCCAA — higher, -0.272
- TAAAATTGATGCTCGGATCTGA — higher, 0.781
- TAGAGGAACTCGCCTGTGCTTT — higher, -1.17

Biological target: TRIM25
Assay: as above
Settings: shRNA

Point of comparison: TAAATCCACTAACTGTTCCGGG, sensor-assay potency score (higher = more potent) -0.339. Against it:
- TAAATGGTGTCAAACTTGCTGT — lower, -0.555
- TATAGCACTCTGACAGAGCCAC — lower, -0.415
- TTTAATGTAATACTCCAGGAGC — lower, -0.733
- TTGAGGTCTATGGTGCTCTGGT — lower, -0.448
- TTGTTTTAAATCCACTAACTGT — lower, -0.521
- TTTATCTTCCTTGTCGAGGTGG — higher, 0.408
- TTGAGAGATGTTGAGTTCGGAT — lower, -0.803
- TTGAGTTCGGATGTGAGCTGGT — higher, 0.643
- TTGTGCTGGGAACATTTGCGGC — lower, -1.66
- TTTCCGTGTATTCTTGTTGTAG — higher, -0.308
- TTGTTGTAGCTGCTCCACCTTT — lower, -0.889
